Among the test systems are HCT-15 colon; HT29 colon; SNB-75 CNS; SNB-19 CNS; U251 CNS; PC-3 prostate; SK-MEL-5 melanoma; UACC-62 melanoma; LOX IMVI melanoma; SK-MEL-28 melanoma; EKVX NSCLC; UO-31 renal; ACHN renal; CAKI-1 renal; A498 renal; CCRF-CEM leukemia; MOLT-4 leukemia; SK-MEL-2 melanoma; SN12C renal; TK-10 renal.
Holding throughout (test): NCI-60 one-dose screen, 48 h (100 = growth as untreated, 0 = no growth, -100 = all killed)
Holding throughout (details): 10 µM unless noted

About 83,000 compounds went through this panel and 20% of them were active in at least one assay; those are over-represented in the sample as a whole.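 Method: cells in 96-well plates; compound added at one concentration; 48 h incubation; percent growth measured; values under 10 scored active.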 A number with no mark means an inactive call. Activity calls are given as the source filed them.

With `O=C1C2=C(CCN(Cc3ccccc3)C2)N2CCN=C2N1Cc1ccc(F)cc1F`, the growth was 20.4% with HCT-15 colon; 34% with HT29 colon; 46.7% in the assay with SNB-75 CNS; 30.1% with SNB-19 CNS; 21.3% with U251 CNS; 21.3% in the assay with PC-3 prostate. The growth with SK-MEL-5 melanoma was 27.5%; in the assay on UACC-62 melanoma, 44.5%; in the assay on LOX IMVI melanoma, 39.3%; in the assay with SK-MEL-28 melanoma, 57.9%; in the assay with EKVX NSCLC it was 30.2%; in the assay on UO-31 renal it was 32.5%. The growth was 35.6% with ACHN renal; 32.9% in the assay with CAKI-1 renal; 14.6% in the assay with A498 renal; 56.7% with CCRF-CEM leukemia; 74.1% in the assay with MOLT-4 leukemia.

Take `COC(=O)c1ccc2oc(NC(=O)c3ccc(N4CCOCC4)c([N+](=O)[O-])c3)nc2c1`: the growth in the assay with HCT-15 colon was 107%; in the assay on HT29 colon it was 95.6%; in the assay with SNB-75 CNS it was 79.7%; in the assay with SNB-19 CNS, 92.4%; in the assay on U251 CNS, 92.2%; in the assay on PC-3 prostate, 89.5%. The growth was 104% in the assay with SK-MEL-5 melanoma; 90.6% in the assay with UACC-62 melanoma; 97.4% in the assay on SK-MEL-28 melanoma; 99.5% in the assay with SK-MEL-2 melanoma; 96.6% with EKVX NSCLC; 87.3% in the assay with SN12C renal. Moreover, the growth with UO-31 renal was 75.4%; in the assay with TK-10 renal it was 115%; in the assay with ACHN renal it was 94.1%; in the assay on CAKI-1 renal, 85.9%; in the assay on A498 renal, 98.5%; in the assay with CCRF-CEM leukemia, 90.3%.

Turning to `Cc1cnc(Nc2ccc(OCCN3CCCC3)cc2)nc1NCc1ccco1`, the growth was 74.6% in the assay on HCT-15 colon; 50.7% with HT29 colon; 33.3% with SNB-75 CNS; 94.4% with SNB-19 CNS; 65.8% in the assay with U251 CNS; 72% in the assay on PC-3 prostate. For the same compound, the growth in the assay with SK-MEL-5 melanoma was 81.7%; in the assay on UACC-62 melanoma it was 86.9%; in the assay with SK-MEL-28 melanoma it was 103%; in the assay on SK-MEL-2 melanoma, 97.9%; in the assay on EKVX NSCLC, 71.5%; in the assay on SN12C renal, 68.5%. Moreover, the growth was 47.8% with UO-31 renal; 79.4% in the assay with TK-10 renal; 79.4% in the assay on ACHN renal; 62.5% with CAKI-1 renal; 71.5% with A498 renal; 72.7% in the assay on CCRF-CEM leukemia.

For `Cc1cc(N2CCCCC2)nc(N(CCNc2ccnc3cc(Cl)ccc23)Cc2ccccn2)n1`, the growth with HCT-15 colon is 17.6%; in the assay with HT29 colon, 13.1%; with SNB-75 CNS it was 80.3%; with SNB-19 CNS it was 75%; in the assay with U251 CNS it was 41.8%; in the assay with PC-3 prostate, 45.1%. In addition, the growth is 48.8% with SK-MEL-5 melanoma; 67.5% with UACC-62 melanoma; 62.7% in the assay on SK-MEL-28 melanoma; 79.9% in the assay with SK-MEL-2 melanoma; 53.7% with EKVX NSCLC; 62.3% in the assay on SN12C renal. Besides, the growth in the assay on UO-31 renal is 23.7%; with TK-10 renal, 83.8%; in the assay on ACHN renal, 62%; in the assay on CAKI-1 renal, 54.1%; in the assay with A498 renal it was 37.7%; in the assay on CCRF-CEM leukemia, 31.8%.

On to `COc1ccc(Oc2nc(Nc3ccc(N4CCCCC4)nc3)ncc2NC(=O)c2cc(OC)cc(OC)c2)cc1`, for which the growth in the assay with HCT-15 colon was 17.8%; with HT29 colon, 13.8%; in the assay with SNB-75 CNS it was 34.1%; in the assay with SNB-19 CNS it was 41.5%; with U251 CNS it was 35.1%; in the assay on PC-3 prostate, 35.6%. The growth in the assay with SK-MEL-5 melanoma is 28.7%; in the assay on UACC-62 melanoma it was 18.8%; in the assay with SK-MEL-28 melanoma, 53.9%; in the assay with SK-MEL-2 melanoma it was 41.2%; in the assay with EKVX NSCLC, 40.8%; in the assay with SN12C renal, 53.2%. Also, the growth in the assay with UO-31 renal is 33.3%; in the assay with TK-10 renal, 75.5%; in the assay on ACHN renal, 28.8%; in the assay with CAKI-1 renal, 41.8%; in the assay on A498 renal, 39.1%; with CCRF-CEM leukemia it was 20%.

As to `Clc1ccc2c(NCCCN3CCN(c4nc(-n5ccnc5)nc5ccccc45)CC3)ccnc2c1`, the growth in the assay on HCT-15 colon is -64.6% (active); in the assay on HT29 colon it was -16.2% (active); with SNB-75 CNS it was 100%; in the assay with SNB-19 CNS it was 99.5%; in the assay with U251 CNS, 97.2%; with PC-3 prostate, 78.4%. For the same compound, the growth is -94.8% (active) in the assay on SK-MEL-5 melanoma; 93.4% with UACC-62 melanoma; -86.9% (active) in the assay with SK-MEL-28 melanoma; 97.7% with SK-MEL-2 melanoma; 86% in the assay with EKVX NSCLC; 84.1% with SN12C renal. Besides, the growth in the assay on UO-31 renal was 43.5%; with TK-10 renal, 122%; in the assay on ACHN renal it was 110%; with CAKI-1 renal it was 86.3%; in the assay on A498 renal it was 85.1%; with CCRF-CEM leukemia it was 6.59% (active).

For the compound `CN1CCC(=C2c3ccccc3C=Cc3ccccc32)CC1`, the growth is 73.7% in the assay on HCT-15 colon; 61.9% with HT29 colon; 47.8% with SNB-75 CNS; 91.7% in the assay on SNB-19 CNS; 59.8% with U251 CNS; 64.9% in the assay with PC-3 prostate. For the same compound, the growth in the assay on SK-MEL-5 melanoma is 68.6%; in the assay on LOX IMVI melanoma, 72.1%; in the assay with SK-MEL-28 melanoma, 85.9%; with SK-MEL-2 melanoma it was 105%; with EKVX NSCLC it was 91.9%; in the assay with SN12C renal, 79.1%. Besides, the growth in the assay with UO-31 renal is 67%; in the assay with TK-10 renal, 112%; in the assay on ACHN renal, 84.4%; in the assay on CAKI-1 renal, 95.5%; in the assay on A498 renal it was 99.2%; in the assay on CCRF-CEM leukemia, 53.1%. Also, the growth in the assay with MOLT-4 leukemia is 72.6%.

As for `C=C1c2c(C)nn(-c3ccc(O)cc3)c2N(C)C23C[C@@H]1C1(C)c4c(C)nn(-c5ccc(O)cc5)c4N(C)C(C)(C[C@H]12)C3` (some centres undefined), the growth with HCT-15 colon was 11.1%; in the assay on HT29 colon, 17.5%; in the assay with SNB-75 CNS, 64.2%; with SNB-19 CNS it was 48.7%; in the assay with U251 CNS, 33%; in the assay with PC-3 prostate, 12.8%. Moreover, the growth is 11.4% in the assay with SK-MEL-5 melanoma; 32.7% in the assay with UACC-62 melanoma; 42.6% with SK-MEL-28 melanoma; 44.3% with SK-MEL-2 melanoma; 26.1% in the assay on EKVX NSCLC; 30% in the assay with SN12C renal. Also, the growth with UO-31 renal is 22.4%; in the assay on TK-10 renal, 57.3%; in the assay on ACHN renal, 24.6%; in the assay on CAKI-1 renal it was 27.2%; in the assay on A498 renal, 34.8%; with CCRF-CEM leukemia it was 4.13% (active).

The record behind these values is PubChem BioAssay (NCI).
